# Measurements from the supplement of paper PMC9135407.
# Several values for one entry are separate records, joined by “and”; a condition that tells them apart may be missing. Identical values can stand only once. Counter-ions that a name gives are not always drawn. Screen size: about 5,800 compounds; about 620 (11%) showed activity. Shown is part of a subset that was picked to be rich in actives. Unmarked numbers belong to inactive results.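 Rule for the calls: active = score above a cut-off or among the top three wells of a plate; in these data no inactive exceeds 0.85.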
# System: primary human hepatic stellate cells (donor 1)
# Assay: scaled lipid accumulation score (0 = DMSO-like, 1 = nortriptyline-like); higher = stronger HSC inactivation (lipid re-accumulation), active = hit call of the paper
# Settings: 48 h
# [1] = library stock concentration: 1 mM
# [2] = library stock concentration: 10 mM
# [3] = library stock concentration: 3.33 mM
# [4] = library stock concentration: 80 uM
# [5] = library stock concentration: 400 uM
# [6] = library stock concentration: 2 mM
structure (smiles),measurement,setting,value
CCCCC/C=C\C/C=C\C/C=C\CCCCCCC(=O)O [Dihomo-gamma-linolenic acid],scaled lipid accumulation score,[1],≤ -0.021
CCCCC/C=C\C/C=C\C/C=C\CCCCCCC(=O)O [Dihomo-.gamma.-Linolenic Acid],scaled lipid accumulation score,[1],0.003
CCCCC(CC)COC(=O)CC(C(=O)OCC(CC)CCCC)S(=O)(=O)O (centres undefined),scaled lipid accumulation score,[2],≤ 0
CCCCC[C@H](O)/C=C/[C@H]1[C@H](O)CC(=O)[C@H]1C/C=C\CCCC(=O)OC(C)C [8-iso Prostaglandin E2 isopropyl ester],scaled lipid accumulation score,[1],≤ 0
CC/C=C\C/C=C\C/C=C\C/C=C\C/C=C\C/C=C\CCC(=O)O[C@H](COCCCCCCCCCCCCCCCC)COP(=O)([O-])OCC[N+](C)(C)C [Docosahexaenoyl PAF C-16],scaled lipid accumulation score,[1],≤ 0
CC/C=C\C/C=C\C/C=C\C/C=C\C/C=C\CCCC(=O)O[C@H](COCCCCCCCCCCCCCCCC)COP(=O)([O-])OCC[N+](C)(C)C [Eicosapentaenoyl PAF C-16],scaled lipid accumulation score,[1],≤ 0
COc1ccc(CCN(C)CCCC(C#N)(c2cc(OC)c(OC)c(OC)c2)C(C)C)cc1OC (centres undefined),scaled lipid accumulation score,[2],0.616
CCCCC[C@H](O)/C=C/[C@@H]1[C@H]2C[C@@H](CCCCC(=O)O)O[C@H]2C[C@H]1O [6.alpha.-Prostaglandin I1],scaled lipid accumulation score,[1],0.002
C=CCc1ccc(O)c(-c2ccc(O)c(CC=C)c2)c1 [Honokiol],scaled lipid accumulation score,[3],≤ 0
same,scaled lipid accumulation score,[2],0.295
CCCCC[C@@H](O)/C=C/[C@H]1C(=O)C[C@H](O)[C@@H]1CCCCCCCO [Prostaglandin D1 Alcohol],scaled lipid accumulation score,[1],≤ 0
CC(=O)CCCCn1cnc2c1c(=O)n(C)c(=O)n2C,scaled lipid accumulation score,[2],≤ 0
Nc1ncnc2c1C(=O)N(c1ccc([C@H]3CC[C@H](CC(=O)O)CC3)cc1)CCO2,scaled lipid accumulation score,[3],≤ -0.009
same,scaled lipid accumulation score,[2],≤ 0
COc1ccc(CCC(C)NC2CC(C)(C)NC(C)(C)C2)cc1 (centres undefined),scaled lipid accumulation score,[2],0.998 (active)
COc1ccc(CNCc2cccc3ccccc23)cc1,scaled lipid accumulation score,[3],0.023
same,scaled lipid accumulation score,[2],0.491
CC(/C=C/c1cccc(Oc2ccc(F)cc2)c1)N(O)C(N)=O (centres undefined),scaled lipid accumulation score,[2],0.544 and 0.071
C[C@@H]1C[C@H]2[C@@H]3CCC4=CC(=O)C=C[C@]4(C)[C@@]3(F)[C@@H](O)C[C@]2(C)[C@H]1C(=O)CO,scaled lipid accumulation score,[2],≤ 0
Cc1cc(C)cc(OCC2CNC(=O)O2)c1 (centres undefined) [Metaxalone],scaled lipid accumulation score,library stock concentration: 9 mM,≤ 0
same,scaled lipid accumulation score,[2],≤ -0.023
COc1ccc2nc3cc(Cl)ccc3c(Nc3cc(CN4CCCC4)c(O)c(CN4CCCC4)c3)c2n1,scaled lipid accumulation score,[2],0.065
N=C(N)NC(=N)N1CCOCC1,scaled lipid accumulation score,[2],≤ 0
N=C(N)NC(=N)N1CCOCC1 [Moroxydine HCl],scaled lipid accumulation score,[3],0.051
same,scaled lipid accumulation score,library stock concentration: 9.6 mM,≤ -0.006
same,scaled lipid accumulation score,[2],≤ 0
CCN(CC)CCCCNc1ncc2cc(-c3c(Cl)cccc3Cl)c(NC(=O)NC(C)(C)C)nc2n1 [listing 1 of 2 here],scaled lipid accumulation score,[2],0.999 (active)
CCN(CC)CCCCNc1ncc2cc(-c3c(Cl)cccc3Cl)c(NC(=O)NC(C)(C)C)nc2n1 [listing 2 of 2 here],scaled lipid accumulation score,[2],1.41 (active)
CSc1cccc(Nc2ncc3cc(-c4c(Cl)cccc4Cl)c(=O)n(C)c3n2)c1,scaled lipid accumulation score,[3],0.68
same,scaled lipid accumulation score,[2],0.591
CCN(CC)CCOc1ccc(Nc2ncc3cc(-c4c(Cl)cccc4Cl)c(=O)n(C)c3n2)cc1,scaled lipid accumulation score,[2],0.416
COc1c(C=O)c(O)cc2c1C(=O)c1ccccc1C2=O [Damnacanthal],scaled lipid accumulation score,library stock concentration: 17.7 mM,≤ -0.011
Nc1nc(=O)c2c([nH]1)NC[C@@H](CNc1ccc(C(=O)N[C@@H](CCC(=O)O)C(=O)O)cc1)N2C=O [Folinic acid calcium salt],scaled lipid accumulation score,,≤ 0
CCC(=O)N1CCN(C(=O)c2ccccc2)CC1,scaled lipid accumulation score,[2],0.027
O=C(c1ccc(C=Cc2n[nH]c3ccccc23)cc1)N1CCNCC1,scaled lipid accumulation score,[2],1.27 (active)
O=C(c1ccc(/C=C/c2n[nH]c3ccccc23)cc1)N1CCNCC1,scaled lipid accumulation score,[4],≤ -0.016
same,scaled lipid accumulation score,[5],≤ -0.016
same,scaled lipid accumulation score,[6],≤ -0.016
same,scaled lipid accumulation score,[3],0.101
same,scaled lipid accumulation score,[2],0.67
CCCCC(CC)CNC(=N)NC(=N)NCCCCCCNC(=N)NC(=N)NCC(CC)CCCC (centres undefined) [Alexidine dihydrochloride],scaled lipid accumulation score,,0.586
"CCCCC(C)(C)[C@H](O)/C=C/[C@@H]1[C@@H](C/C=C\CCCC(=O)O)[C@@H](O)C[C@H]1O [16,16-dimethyl Prostaglandin F2.alpha.]",scaled lipid accumulation score,[1],≤ 0
O=[N+]([O-])c1cn2c(n1)OC[C@@H](OCc1ccc(OC(F)(F)F)cc1)C2,scaled lipid accumulation score,[3],≤ 0
same,scaled lipid accumulation score,[2],≤ 0
O=[N+]([O-])c1ccc2c(c1)S(=O)(=O)C=C2 [Stattic] [listing 1 of 2 here],scaled lipid accumulation score,[3],1.25 (active)
O=[N+]([O-])c1ccc2c(c1)S(=O)(=O)C=C2 [Stattic] [listing 2 of 2 here],scaled lipid accumulation score,[2],0.347
NC(=O)c1ccc([N+](=O)[O-])cc1Cl [Aklomide],scaled lipid accumulation score,[2],0.07
CCCCCCCC/C=C\CCCCCCCC(=O)NCC [Oleoyl Ethyl Amide],scaled lipid accumulation score,[1],≤ 0
O=c1[nH]cnc2[nH]ncc12 [Allopurinol Sodium],scaled lipid accumulation score,[3],≤ 0
same,scaled lipid accumulation score,[2],≤ 0
CC(C)C(=O)Oc1ccc(CO)cc1[C@H](CCN(C(C)C)C(C)C)c1ccccc1 [Fesoterodine Fumarate],scaled lipid accumulation score,[3],0.256
CC(C)C(=O)Oc1ccc(CO)cc1[C@H](CCN(C(C)C)C(C)C)c1ccccc1.O=C(O)C=CC(=O)O [Fesoterodine Fumarate],scaled lipid accumulation score,[2],1.13 (active)
CC(C)N(CC[C@H](c1ccccc1)c1cc(CO)ccc1O)C(C)C,scaled lipid accumulation score,[3],0.012
same,scaled lipid accumulation score,[2],≤ 0
O=C(Cc1ccccc1Nc1c(Cl)cccc1Cl)Oc1ccc(-c2cc(=S)ss2)cc1,scaled lipid accumulation score,[1],≤ 0
O=C(Nc1nc2ccccc2n1CCN1CCOCC1)c1cccc([N+](=O)[O-])c1 [IRAK-1/4 Inhibitor I],scaled lipid accumulation score,[2],0.485
C[C@H]1[C@H]2CC[C@H]3[C@@H]4CC=C5C[C@@H](N(C)C)CC[C@]5(C)[C@H]4CC[C@]23CN1C [Conessine],scaled lipid accumulation score,,0.137
Cc1cc(C(C)Nc2ccccc2)c2nc(N3CCOCC3)cc(=O)n2c1 (centres undefined),scaled lipid accumulation score,[4],≤ -0.009
same,scaled lipid accumulation score,[5],≤ -0.009 and ≤ -0.005
same,scaled lipid accumulation score,[6],≤ -0.009 and ≤ -0.005
same,scaled lipid accumulation score,[3],≤ 0
same,scaled lipid accumulation score,[2],≤ 0 and ≤ -0.009 and ≤ -0.005
"c1ccc(CN2CCC3(CCCc4ccccc43)CC2)cc1 [L-687,384 hydrochloride]",scaled lipid accumulation score,[2],0.374
Cl.Cl.O=C(NCCCN1CCC2(CC1)OCc1ccccc12)[C@H]1CCCN1Cc1ccccc1,scaled lipid accumulation score,[2],0.974 (active)
"c1ccc(CN2CCC3(CCc4ccccc43)CC2)cc1 [L-693,403 maleate]",scaled lipid accumulation score,[2],0.504
CC1(C)S[C@@H]2[C@H](N3C(=O)[C@@H](c4ccccc4)NC3(C)C)C(=O)N2[C@H]1C(=O)O [Hetacillin potassium],scaled lipid accumulation score,library stock concentration: 4.7 mM,0.007
same,scaled lipid accumulation score,[2],≤ 0
CC(C)(C)CC(C)(C)c1ccc(O)c(Cc2ccc(Cl)cc2Cl)c1 [Clofoctol],scaled lipid accumulation score,[2],≤ -0.027
CC(=O)O[C@]1(C(C)=O)CC[C@H]2[C@@H]3C=C(C)C4=CC(=O)CC[C@]4(C)[C@H]3CC[C@@]21C [Megestrol Acetate],scaled lipid accumulation score,[3],≤ 0
same,scaled lipid accumulation score,[2],≤ 0
CC(=O)O[C@]1(C(C)=O)CCC2C3C=C(Cl)C4=CC(=O)CC[C@]4(C)C3CC[C@@]21C (some centres undefined) [Chlormadinone acetate],scaled lipid accumulation score,[2],0.968 (active)
CC(=O)O[C@]1(C(C)=O)CC[C@H]2[C@@H]3C=C(Cl)C4=CC(=O)CC[C@]4(C)[C@H]3CC[C@@]21C [Chlormadinone acetate],scaled lipid accumulation score,library stock concentration: 4.5 mM,0.064
same,scaled lipid accumulation score,library stock concentration: 4.9 mM,0.08
CC(=O)O[C@]1(C(C)=O)CC[C@H]2[C@@H]3C=C(C)C4=CC(=O)CC[C@]4(C)[C@H]3CC[C@@]21C [Megestrol acetate],scaled lipid accumulation score,,≤ 0
same,scaled lipid accumulation score,library stock concentration: 5.2 mM,≤ 0 and 0.036
same,scaled lipid accumulation score,[2],≤ 0
CC(=O)O[C@]1(C(C)=O)CC[C@H]2[C@@H]3C=C(C)C4=CC(=O)CC[C@]4(C)[C@H]3CC[C@@]21C,scaled lipid accumulation score,[2],≤ 0
"CC(C)n1cnc2c(NCc3ccccc3O)nc(NCCCO)nc21 [Cdk Inhibitor, p35]",scaled lipid accumulation score,[3],≤ 0
N[C@@H](Cc1cc(I)c(Oc2cc(I)c(O)c(I)c2)c(I)c1)C(=O)O [L-Thyroxine],scaled lipid accumulation score,[3],≤ 0
same,scaled lipid accumulation score,[2],≤ 0
N[C@@H](Cc1cc(I)c(Oc2cc(I)c(O)c(I)c2)c(I)c1)C(=O)O [Levothyroxine],scaled lipid accumulation score,library stock concentration: 2.6 mM,≤ 0
N[C@@H](Cc1cc(I)c(Oc2cc(I)c(O)c(I)c2)c(I)c1)C(=O)O,scaled lipid accumulation score,[2],≤ 0
c1ccc(C(OC2CCN(CCCc3nn[nH]n3)CC2)c2ccccc2)cc1,scaled lipid accumulation score,[1],≤ 0
O=C1c2ccc(O)c(O)c2C(=O)c2c(O)ccc(O)c21 [Quinalizarin],scaled lipid accumulation score,[2],≤ 0
CCCCCCCCCCCCCCCCCC(=O)NCCO [Stearoyl Ethanolamide],scaled lipid accumulation score,[1],≤ 0
CC(C)OC(=O)CCC/C=C\C[C@@H]1[C@@H](/C=C/[C@H](O)C2Cc3ccccc3C2)[C@@H](F)C[C@@H]1O [AL 8810 isopropyl ester],scaled lipid accumulation score,[1],≤ 0
CCCCCCOC(=O)[C@]1(O)C[C@@H]2O[C@@]1(C)n1c3ccccc3c3c4c(c5c6ccccc6n2c5c31)C(=O)NC4,scaled lipid accumulation score,library stock concentration: 900 uM,0.034
same,scaled lipid accumulation score,[3],≤ 0
CN[C@@H]1C[C@H]2O[C@@](C)([C@@H]1OC)n1c3ccccc3c3c4c(c5c6ccccc6n2c5c31)C(=O)N[C@H]4O,scaled lipid accumulation score,[3],1.21 (active)
